Whole data set: some 81,000 sequences, median “one-hybrid fitness for binding parS DNA” near -0.17, cut for the highest 2% near 0.51. The sample as a whole holds a higher share of the highest values than the screen did. Where only a bound is given, the exact number is not on record here.

From a collection of fitness landscapes (doi:10.1016/j.celrep.2020.107928) come the findings set out here.

The labels stand for the following.
B1: Caulobacter ParB omega fusion; a variant is named by its letters at X, in order, B8GW30 (parent)
chain: MESVVVGEPGMSEGRRGLGRGLSALLGEVDAAPAQAPGEQLGGSREAPIEILQRNPDQPRRTFREEDLEDLSNSIREKGVLQPILVRPSPDTAGEYQIVAGERAWRAAQRAGLKTVPIMVRELDDLAVLEIGIIENVQRADLNVLEEALSYKVLMEKFERTQENIAQTIGKSXSHVANXMRLLXLPDEVQSYLVSGELTAXHARAIAAAADPVALAKQIIEGGLSVRETEALARKAPNLSAGKSKGGRPPRVKDTDTQALESDLSSVLGLDVSIDHRGSTGTLTITYATLEQLDDLCNRLTRGI

The assay covers variants of B1. The assay is described as follows: one-hybrid fitness for binding parS DNA (scaled: cognate 1, non-cognate 0); higher = stronger binding. To be noted: with parS DNA site. The procedure, abridged: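 Caulobacter ParB libraries with four specificity codons randomised were screened by bacterial one-hybrid selection in the E. coli USO strain, using a HIS3 reporter whose site lies 19 bp from the promoter. Selection ran for 48 hours at 37°C on M9 lacking histidine, with 0.1 mM IPTG and 5 mM 3-AT. Plasmids were Illumina-sequenced before and after selection, three replicate libraries were pooled, and variants with under 10 reads were dropped. Fitness is the log change in each variant's read ratio to wild type, rescaled against the cognate and non-cognate sites.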
As for VKQG, the “one-hybrid fitness for binding parS DNA” value is at most 0.2.

As to RVKM, the “one-hybrid fitness for binding parS DNA” value amounted to 0.393.

As for RVVF, the “one-hybrid fitness for binding parS DNA” value stood at 0.22.

For RVKG, the “one-hybrid fitness for binding parS DNA” value came to 0.941.

Consider RVKQ, for which the “one-hybrid fitness for binding parS DNA” value was at most 0.2.

Take RVVK: the “one-hybrid fitness for binding parS DNA” value is at most 0.2.

With RVVG, the “one-hybrid fitness for binding parS DNA” value was found to be 0.942.

For QSVI, the “one-hybrid fitness for binding parS DNA” value is at most 0.2.

For the variant DCRY, the “one-hybrid fitness for binding parS DNA” value is at most 0.2.

As to LYRG, the “one-hybrid fitness for binding parS DNA” value was at most 0.2.

As to QLEI, the “one-hybrid fitness for binding parS DNA” value was at most 0.2.

For RRNP, the “one-hybrid fitness for binding parS DNA” value was at most 0.2.

Take RRDD: the “one-hybrid fitness for binding parS DNA” value was at most 0.2.

As for RRDP, the “one-hybrid fitness for binding parS DNA” value is at most 0.2.

Take RRNS: the “one-hybrid fitness for binding parS DNA” value turned out to be 0.646.

Take RRDS: the “one-hybrid fitness for binding parS DNA” value came out at 0.743.

For the variant RRDN, the “one-hybrid fitness for binding parS DNA” value is 0.257.

With RRNH, the “one-hybrid fitness for binding parS DNA” value came out at 0.256.

Regarding RRND, the “one-hybrid fitness for binding parS DNA” value is at most 0.2.

For the variant RRNN, the “one-hybrid fitness for binding parS DNA” value was found to be 0.811.

MPNM: the “one-hybrid fitness for binding parS DNA” value is at most 0.2.

Turning to LHPH, the “one-hybrid fitness for binding parS DNA” value was at most 0.2.

On to GDDG, for which the “one-hybrid fitness for binding parS DNA” value was at most 0.2.

Consider QSME, for which the “one-hybrid fitness for binding parS DNA” value is at most 0.2.

Take ACRS: the “one-hybrid fitness for binding parS DNA” value is at most 0.2.

On to SHIK, for which the “one-hybrid fitness for binding parS DNA” value was at most 0.2.

On to VLLG, for which the “one-hybrid fitness for binding parS DNA” value is at most 0.2.

RFND: the “one-hybrid fitness for binding parS DNA” value is at most 0.2.

RFDP: the “one-hybrid fitness for binding parS DNA” value is at most 0.2.

On to RFDS, for which the “one-hybrid fitness for binding parS DNA” value was 0.954.

RFNH: the “one-hybrid fitness for binding parS DNA” value was at most 0.2.

RFDN: the “one-hybrid fitness for binding parS DNA” value was determined as 0.354.

As for RFNS, the “one-hybrid fitness for binding parS DNA” value came to 0.984.

In the case of RMAW, the “one-hybrid fitness for binding parS DNA” value was determined as 0.235.

As for WGKS, the “one-hybrid fitness for binding parS DNA” value is at most 0.2.

As for RQTE, the “one-hybrid fitness for binding parS DNA” value was at most 0.2.

As for NRHC, the “one-hybrid fitness for binding parS DNA” value was at most 0.2.

Consider RRST, for which the “one-hybrid fitness for binding parS DNA” value is 0.54.

Consider RRYT, for which the “one-hybrid fitness for binding parS DNA” value was found to be 0.604.

RRRT: the “one-hybrid fitness for binding parS DNA” value was determined as 0.597.

In the case of RRRR, the “one-hybrid fitness for binding parS DNA” value is at most 0.2.

In the case of RRRK, the “one-hybrid fitness for binding parS DNA” value is at most 0.2.

As for RRDF, the “one-hybrid fitness for binding parS DNA” value was at most 0.2.

RRDK: the “one-hybrid fitness for binding parS DNA” value was at most 0.2.

As to RRDT, the “one-hybrid fitness for binding parS DNA” value stood at 0.648.

With RRSQ, the “one-hybrid fitness for binding parS DNA” value is at most 0.2.

RRYQ: the “one-hybrid fitness for binding parS DNA” value was at most 0.2.

Turning to RRSK, the “one-hybrid fitness for binding parS DNA” value was at most 0.2.

On to RRYF, for which the “one-hybrid fitness for binding parS DNA” value was at most 0.2.

On to SYQG, for which the “one-hybrid fitness for binding parS DNA” value is at most 0.2.

Turning to LIRC, the “one-hybrid fitness for binding parS DNA” value was at most 0.2.

Regarding MILL, the “one-hybrid fitness for binding parS DNA” value is at most 0.2.

PRDA: the “one-hybrid fitness for binding parS DNA” value is at most 0.2.

YSLD: the “one-hybrid fitness for binding parS DNA” value is at most 0.2.

Take WHRF: the “one-hybrid fitness for binding parS DNA” value was at most 0.2.

For RRLT, the “one-hybrid fitness for binding parS DNA” value came out at 0.623.

In the case of RRCK, the “one-hybrid fitness for binding parS DNA” value is at most 0.2.

As to RRGK, the “one-hybrid fitness for binding parS DNA” value was at most 0.2.

On to RRGT, for which the “one-hybrid fitness for binding parS DNA” value worked out at 0.566.

With RRCQ, the “one-hybrid fitness for binding parS DNA” value is at most 0.2.

On to RRWR, for which the “one-hybrid fitness for binding parS DNA” value is at most 0.2.

As for RRWT, the “one-hybrid fitness for binding parS DNA” value amounted to 0.682.

In the case of RRLQ, the “one-hybrid fitness for binding parS DNA” value was at most 0.2.

Take RRWM: the “one-hybrid fitness for binding parS DNA” value is at most 0.2.

Consider RRCT, for which the “one-hybrid fitness for binding parS DNA” value came out at 0.587.

In the case of RRLM, the “one-hybrid fitness for binding parS DNA” value is at most 0.2.

RRGM: the “one-hybrid fitness for binding parS DNA” value was 0.391.

In the case of SPPK, the “one-hybrid fitness for binding parS DNA” value is at most 0.2.

Regarding RSIQ, the “one-hybrid fitness for binding parS DNA” value was at most 0.2.

On to YRAT, for which the “one-hybrid fitness for binding parS DNA” value is at most 0.2.

Take EFSC: the “one-hybrid fitness for binding parS DNA” value is at most 0.2.

Consider DTGT, for which the “one-hybrid fitness for binding parS DNA” value is at most 0.2.

As for LRWE, the “one-hybrid fitness for binding parS DNA” value is at most 0.2.

On to AHLK, for which the “one-hybrid fitness for binding parS DNA” value was at most 0.2.

MITC: the “one-hybrid fitness for binding parS DNA” value was at most 0.2.

Turning to RRPK, the “one-hybrid fitness for binding parS DNA” value is at most 0.2.

On to LTLY, for which the “one-hybrid fitness for binding parS DNA” value is at most 0.2.

Regarding RRQK, the “one-hybrid fitness for binding parS DNA” value was at most 0.2.

RRNR: the “one-hybrid fitness for binding parS DNA” value was at most 0.2.

Regarding RRQT, the “one-hybrid fitness for binding parS DNA” value turned out to be 0.551.

With RRNK, the “one-hybrid fitness for binding parS DNA” value was at most 0.2.

With RRNT, the “one-hybrid fitness for binding parS DNA” value is 0.565.

Regarding DRHT, the “one-hybrid fitness for binding parS DNA” value is at most 0.2.

RRHR: the “one-hybrid fitness for binding parS DNA” value is at most 0.2.

As for RRQF, the “one-hybrid fitness for binding parS DNA” value is at most 0.2.

For the variant RRHT, the “one-hybrid fitness for binding parS DNA” value was 0.593.
